# Measurements as given in PubChem BioAssay (Tox21).
# Unmarked numbers belong to inactive results. Results filed as inconclusive are left out. Entries that show only a call come without a potency. Calls of active or inactive are those of the source. Unless noted, calls come from the whole dose curve; as a rule, active = well fitted curve in the direction sought with a large enough effect in the repeat runs; inconclusive = weak or mixed curves; inactive = no such curve, though single readings can be large; an effect the other way counts as inactive or inconclusive.
# Columns and labels:
# [1] = qHTS assay to identify small molecule agonists of the hypoxia (HIF-1) signaling pathway - cell viability counter screen (AID 1224844; calls by dose curve; note: nearly all actives have a fitted effect of over 50% in size)
# Summary of the method: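 CellTiter-Glo luminescence read-out, 30 min RT, taken in the same wells as the beta-lactamase HRE reporter assay; HRE-bla ME-180 cells, 0.5% dialyzed FBS, 17 hr compound treatment at 37C, 5% CO2.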
# [2] = qHTS assay to identify small molecule agonists of H2AX (AID 1224845; active = well fitted activation curve with a large enough effect in the signal ratio in the repeat runs, not every such curve was filed as active; the % refers to the signal ratio)
# Summary of the method: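 Wild-type CHO-K1 cells plated overnight, then exposed 3 hr at 37C to compounds at 15 concentrations (0.76% DMSO). Lysed, then HTRF anti-pH2AX(S139)-cryptate/anti-H2AX-d2 detection after 24 hr at room temperature; emissions 665 and 620 nm.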
# [3] = qHTS assay to identify small molecule agonists of the hypoxia (HIF-1) signaling pathway (AID 1224846; active = well fitted activation curve with a large enough effect in the signal ratio in the repeat runs, not every such curve was filed as active; the % refers to the signal ratio)
# Summary of the method: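 Beta-lactamase FRET read-out (CCF4-AM substrate) from ME-180 cells carrying an HRE-driven bla reporter, after 17 hrs compound exposure at 37C/5% CO2. Cells were seeded at 2,000 per well in 0.5% dialyzed FBS medium and preincubated 5 hrs.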
# [4] = qHTS assay to identify small molecule agonists of H2AX - cell viability counter screen (AID 1224847; calls by dose curve; note: nearly all actives have a fitted effect of over 30% in size; note: potency is the fitted concentration of half-maximal effect)
# Summary of the method: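 Wild-type CHO-K1 cells (10% FBS medium) were plated overnight at 37C, exposed to compounds at 15 concentrations for 3 hr at 37C (0.76% DMSO final), and viability was read as CellTiter-Glo luminescence after 30 min at room temperature.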
# [5] = qHTS assay to identify small molecule agonists of the estrogen related receptor (ERR) signaling pathway from Tox21 library (AID 1224849; calls by dose curve; note: nearly all actives have a fitted effect of over 15% in size); conditions: ERR reporter cell line, ONE-Glo luciferase, 18 h; at 92.4 µM (top of the series) unless noted
# Summary of the method: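 Luminescence readout (ONE-Glo, 30 min RT) after 18 h compound exposure at 37 C of NTP-supplied ERR reporter cells; cells were plated 6 h before compound addition by pin tool.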
# [6] = qHTS RealTime-Glo MT Cell Viability Assay in HepG2 cells - 24 hour (AID 1224867); note: nearly all actives have a fitted effect of over 50% in size
# Summary of the method: (§1)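 Viability was tracked continuously by NanoLuc luminescence from prosubstrate reduced by living HepG2 cells, at successive time points over 40 h of compound exposure. Cells with reagent were preincubated 5 h at 37 °C before compound addition.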
# [7] = qHTS RealTime-Glo MT Cell Viability Assay in HEK293 cells - 32 hour (AID 1224868); note: top concentration of the series differs between compounds; nearly all actives have a fitted effect of over 50% in size
# Summary of the method: (§2)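 Viability tracked continuously by luminescence as live cells reduce a prosubstrate for NanoLuc; HEK293 cells preincubated 5 h, compound-treated at 37 C, and read at 0, 8, 16, 24, 32 and 40 h.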
# [8] = A CellTox Green Cytotoxicity Assay to monitor cytotoxicity in HEK293 cells - 0 hour (AID 1224869); note: nearly all actives have a fitted effect of over 50% in size
# Summary of the method: (§3)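 Read-out: fluorescence of a cell-impermeant cyanine dye staining DNA of dead cells, proportional to cytotoxicity. HEK293, 600 cells/well with reagent, compound (23 nL DMSO) added after 5 h; reads at 0, 8, 16, 24, 32, 40 h.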
# [9] = qHTS RealTime-Glo MT Cell Viability Assay in HepG2 cells - 40 hour (AID 1224870); note: nearly all actives have a fitted effect of over 50% in size
# Summary of the method: (§4)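 HepG2 cells mixed with RealTime-Glo MT reagents (NanoLuc plus cell-permeant prosubstrate) were seeded at 600 cells/well, incubated 5 h at 37 C/5% CO2, then pinned with compounds in DMSO; nonlytic luminescence tracked viability during 40 h treatment.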
# [10] = A CellTox Green Cytotoxicity Assay to monitor cytotoxicity in HEK293 cells - 40 hour (AID 1224871); note: nearly all actives have a fitted effect of over 45% in size; note: potency is the fitted concentration of half-maximal effect
# Summary of the method: as §3
# [11] = qHTS RealTime-Glo MT Cell Viability Assay in HEK293 cells - 16 hour (AID 1224872)
# Summary of the method: as §2
# [12] = qHTS RealTime-Glo MT Cell Viability Assay in HepG2 cells - 8 hour (AID 1224873); note: nearly all actives have a fitted effect of over 55% in size
# Summary of the method: as §4
# [13] = qHTS RealTime-Glo MT Cell Viability Assay in HEK293 cells - 40 hour (AID 1224874); conditions: RealTime-Glo luminescence; max response: hits give low values; note: nearly all actives have a fitted effect of over 50% in size; note: potency is the fitted concentration of half-maximal effect
# Summary of the method: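 Luminescence readout at each listed time point; HEK293, 600 cells/well, RealTime-Glo MT reagent added with cells; compounds pinned (23 nL in DMSO) after 5 h at 37 C; continuous culture at 37 C.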
# [14] = A CellTox Green Cytotoxicity Assay to monitor cytotoxicity in HEK293 cells - 24 hour (AID 1224875); note: nearly all actives have a fitted effect of over 45% in size; note: potency is the fitted concentration of half-maximal effect
# Summary of the method: as §3
# [15] = A CellTox Green Cytotoxicity Assay to monitor cytotoxicity in HepG2 cells - 16 hour (AID 1224876); note: nearly all actives have a fitted effect of over 45% in size
# Summary of the method: (§5)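 HepG2, 600 cells/well premixed w/ CellTox Green; 5 h settle, 37 C/5% CO2; pintool cpd add (DMSO); 37 C, 40 h; fluorescence read at 0, 8, 16, 24, 32, 40 h.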
# [16] = qHTS RealTime-Glo MT Cell Viability Assay in HepG2 cells - 32 hour (AID 1224877); note: nearly all actives have a fitted effect of over 55% in size
# Summary of the method: as §1
# [17] = A CellTox Green Cytotoxicity Assay to monitor cytotoxicity in HepG2 cells - 24 hour (AID 1224878); note: nearly all actives have a fitted effect of over 45% in size
# Summary of the method: as §5
# [18] = A CellTox Green Cytotoxicity Assay to monitor cytotoxicity in HepG2 cells - 40 hour (AID 1224879); note: nearly all actives have a fitted effect of over 40% in size
# Summary of the method: as §5
# [19] = target: Thyrotropin receptor (Homo sapiens) (UniProt P16473); experiment: qHTS assay to identify small molecule agonists of the thyroid stimulating hormone receptor (TSHR) signaling pathway (AID 1224843; calls by dose curve; note: nearly all actives have a fitted effect of over 45% in size)
# Chain of Thyrotropin receptor (Homo sapiens) (P16473 whole entry, looked up): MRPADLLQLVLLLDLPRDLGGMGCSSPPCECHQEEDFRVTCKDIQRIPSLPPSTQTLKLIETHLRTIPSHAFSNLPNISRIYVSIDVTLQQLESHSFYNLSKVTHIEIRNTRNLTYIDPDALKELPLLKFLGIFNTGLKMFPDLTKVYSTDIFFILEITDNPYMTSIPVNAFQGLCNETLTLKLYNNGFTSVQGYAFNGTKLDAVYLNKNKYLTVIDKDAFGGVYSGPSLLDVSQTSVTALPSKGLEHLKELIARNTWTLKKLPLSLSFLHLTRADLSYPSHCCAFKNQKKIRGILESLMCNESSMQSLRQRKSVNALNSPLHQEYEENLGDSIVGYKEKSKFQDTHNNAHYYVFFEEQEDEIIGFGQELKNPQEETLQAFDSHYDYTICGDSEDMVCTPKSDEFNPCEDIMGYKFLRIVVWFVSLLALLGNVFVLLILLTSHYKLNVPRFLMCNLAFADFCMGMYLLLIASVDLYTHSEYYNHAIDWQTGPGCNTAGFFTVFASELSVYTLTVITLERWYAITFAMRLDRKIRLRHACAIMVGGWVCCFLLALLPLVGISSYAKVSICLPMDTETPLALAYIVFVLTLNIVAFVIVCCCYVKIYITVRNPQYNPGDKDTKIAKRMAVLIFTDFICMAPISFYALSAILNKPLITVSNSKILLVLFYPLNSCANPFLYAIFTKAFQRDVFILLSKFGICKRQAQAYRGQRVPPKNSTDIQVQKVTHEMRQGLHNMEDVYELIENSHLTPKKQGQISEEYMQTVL
# Summary of the method: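 Using 15 concentrations per compound in triplicate, cAMP production was monitored in TSHR-HEK293 cells after 30 min compound incubation at RT; HTRF reagents followed, with fluorescence intensity recorded after 1 h.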
# [20] = qHTS assay to identify small molecule antagonists of the estrogen related receptor (ERR) signaling pathway from Tox21 library (AID 1224848); note: nearly all actives have a fitted effect of over 50% in size; note: potency is the fitted concentration of half-maximal effect
# Summary of the method: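 Tox21 10K compounds in DMSO tested for ERR pathway antagonism in NTP's ERR cell line; 18 h, 37 C exposure; ONE-Glo luminescence.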
compound,measurement,setting,value
O=CCCc1ccccc1,Potency,[1],inactive
same,Potency,[2],inactive
same,outcome,[3],inactive
same,Potency,[4],inactive
same,"activity change, positive = activation",[5],7.2%
same,Potency,[6],inactive
same,Potency,[7],inactive
same,Potency,[8],inactive
same,Potency,[9],inactive
same,Potency,[10],inactive
same,Potency,[11],inactive
same,outcome,[12],inactive
same,max response,[13],4.45%
same,Potency,[14],inactive
same,Potency,[15],inactive
same,Potency,[16],inactive
same,Potency,[17],inactive
same,Potency,[18],inactive
CCCNC(C)C(=O)Nc1c(C)csc1C(=O)OC (stereo not drawn),Potency,[19],inactive
same,Potency,[1],inactive
same,Potency,[4],inactive
same,Potency,[20],inactive
same,"activity change, positive = activation",[5],-1.49% [at 42.5 µM]
same,Potency,[6],inactive
same,Potency,[7],inactive
same,Potency,[8],inactive
same,Potency,[9],inactive
same,Potency,[11],inactive
same,outcome,[12],inactive
same,max response,[13],-5.59%
same,Potency,[14],inactive
same,Potency,[15],inactive
same,Potency,[16],inactive
same,Potency,[17],inactive
same,Potency,[18],inactive
CCCCCCOc1ccc(N)cc1,Potency,[1],inactive
same,outcome,[3],inactive
same,Potency,[20],inactive
same,"activity change, positive = activation",[5],2.67%
same,Potency,[6],inactive
same,Potency,[8],inactive
same,Potency,[10],43600 nM (active)
same,outcome,[12],inactive
same,Potency,[14],49000 nM (active)
same,Potency,[15],inactive
same,Potency,[16],inactive
NC1=NCC2c3ccccc3Cc3ccccc3N12 (stereo not drawn),Potency,[1],inactive
same,Potency,[2],inactive
same,outcome,[3],inactive
same,Potency,[4],inactive
same,Potency,[6],inactive
same,Potency,[7],inactive
same,Potency,[8],inactive
same,Potency,[9],inactive
same,Potency,[11],inactive
same,outcome,[12],inactive
same,max response,[13],-13.1%
same,Potency,[14],inactive
same,Potency,[15],inactive
same,Potency,[16],inactive
same,Potency,[17],inactive
same,Potency,[18],inactive
Cc1nc(N)nc(N)c1-c1ccc(Cl)c(Cl)c1,Potency,[1],inactive
same,Potency,[4],1240 nM (active)
same,Potency,[20],944 nM (active)
same,"activity change, positive = activation",[5],-56.5% [at 42.5 µM]
same,Potency,[6],inactive
same,Potency,[9],inactive
same,Potency,[10],inactive
same,Potency,[11],inactive
same,outcome,[12],inactive
same,Potency,[13],1070 nM (active)
same,Potency,[14],inactive
same,Potency,[15],inactive
same,Potency,[16],inactive
same,Potency,[17],inactive
same,Potency,[18],inactive
CO[C@@]1(NC(=O)CSCC#N)C(=O)N2C(C(=O)O)=C(CSc3nnnn3C)CS[C@@H]21,Potency,[1],inactive
same,Potency,[2],inactive
same,Potency,[4],inactive
same,Potency,[6],inactive
same,Potency,[7],inactive
same,Potency,[8],inactive
same,Potency,[9],inactive
same,Potency,[10],inactive
same,Potency,[11],inactive
same,outcome,[12],inactive
same,max response,[13],7.28%
same,Potency,[14],inactive
same,Potency,[15],inactive
same,Potency,[16],inactive
same,Potency,[17],inactive
same,Potency,[18],inactive
